# Results from PubChem BioAssay (NCATS).
# Results filed as inconclusive are left out. Where a call stands in place of a potency, no number is given. Values without a mark were called inactive. Activity calls are given as the source filed them. Unless noted, calls come from the whole dose curve; as a rule, active = well fitted curve in the direction sought with a large enough effect; inconclusive = small, poorly fitted or top-dose-only effect, or another doubt; inactive = no such curve, though single readings can be large; an effect the other way counts as inactive or inconclusive.
# How the values were obtained:
# [1] = target: ATP-dependent 6-phosphofructokinase (Trypanosoma brucei brucei) (UniProt O15648); experiment: qHTS Assay to Find Inhibitors of T. brucei phosphofructokinase: hit validation (AID 492961);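 note: luminescence reports ADP formed as PFK phosphorylates fructose-6-phosphate with ATP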
# ATP-dependent 6-phosphofructokinase (Trypanosoma brucei brucei), sequence (O15648 whole entry, looked up): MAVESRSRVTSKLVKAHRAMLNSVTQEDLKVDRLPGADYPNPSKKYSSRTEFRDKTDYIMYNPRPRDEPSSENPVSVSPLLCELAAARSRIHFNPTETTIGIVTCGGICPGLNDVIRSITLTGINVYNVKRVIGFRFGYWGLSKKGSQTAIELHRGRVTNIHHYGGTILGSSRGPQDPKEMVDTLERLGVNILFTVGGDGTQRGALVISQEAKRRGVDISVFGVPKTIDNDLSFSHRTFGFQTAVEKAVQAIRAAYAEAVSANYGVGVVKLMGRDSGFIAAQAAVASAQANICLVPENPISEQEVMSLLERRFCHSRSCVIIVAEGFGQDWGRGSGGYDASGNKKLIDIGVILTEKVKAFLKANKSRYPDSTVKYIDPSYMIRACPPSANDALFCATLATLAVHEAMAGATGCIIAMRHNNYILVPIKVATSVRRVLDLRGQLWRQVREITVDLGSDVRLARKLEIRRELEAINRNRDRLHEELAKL
# How it was run: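 Inhibition of parasite PFK is measured as reduced ADP formation, quantified via luciferase after ATP depletion. Assay used 0.1 mM ATP, 0.5 mM F6P, 1.25 nM enzyme, 45 min incubation.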
# [2] = target: Luciferin 4-monooxygenase (Photinus pyralis) (UniProt P08659); experiment: Biochemical firefly luciferase enzyme assay for NPC (AID 624030); note: nearly all actives have a fitted effect of over 70% in size; note: potency is the fitted concentration of half-maximal effect
# Luciferin 4-monooxygenase (Photinus pyralis), sequence (P08659 whole entry, looked up): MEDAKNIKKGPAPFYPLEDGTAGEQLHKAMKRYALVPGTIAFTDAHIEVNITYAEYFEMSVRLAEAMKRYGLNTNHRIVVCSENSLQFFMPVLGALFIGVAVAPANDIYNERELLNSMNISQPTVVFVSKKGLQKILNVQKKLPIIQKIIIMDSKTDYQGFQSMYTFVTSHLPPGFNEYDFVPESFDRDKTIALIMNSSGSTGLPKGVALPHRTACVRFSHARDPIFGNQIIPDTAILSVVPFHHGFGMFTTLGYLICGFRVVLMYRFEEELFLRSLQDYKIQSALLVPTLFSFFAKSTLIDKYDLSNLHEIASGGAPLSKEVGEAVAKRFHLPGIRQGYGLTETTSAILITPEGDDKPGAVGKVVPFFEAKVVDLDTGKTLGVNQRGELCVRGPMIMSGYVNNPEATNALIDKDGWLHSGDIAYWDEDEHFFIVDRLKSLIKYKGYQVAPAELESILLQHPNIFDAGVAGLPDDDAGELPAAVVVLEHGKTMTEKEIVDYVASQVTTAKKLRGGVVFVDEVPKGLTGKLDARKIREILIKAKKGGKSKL
# How it was run: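 Purified P. pyralis luciferase at 10 nM in 50 mM Tris Acetate (final), luminescence read within 5 minutes of enzyme addition to compounds. Activity normalised to PTC124 versus DMSO; concentration-response curves classed by r2, magnitude and activity.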
# [3] = S16 Schwann cell PMP22 intronic element beta-lactamase assay (AID 624044; calls by dose curve; note: nearly all actives have a fitted effect of over 15% in size; note: potency is the fitted concentration of half-maximal effect); details: S16 rat Schwann cells, PMP22 element beta-lactamase FRET, 24 h; ratio activity, negative = inhibition: at 38.3 µM (top of the series)
# How it was run: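 Rat S16 Schwann cells with beta-Lac driven by a PMP22 intronic element, compound-treated 24 h at 37 °C. LiveBLAzer FRET B/G read: 460 nm normalized to potassium clavulanate vs DMSO; 535 nm FRET as viability; concentration-effect curves classified.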
# [4] = qHTS profiling for inhibitors of Plasmodium falciparum proliferation (AID 504749); note: potency is the fitted concentration of half-maximal effect; for all read-outs here: nearly all actives have a fitted effect of over 60% in size; details: P. falciparum in erythrocytes, SYBR Green DNA, 72 h; for activity, negative = inhibition: at 28.7 µM (top of the series)
# How it was run: (§1)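 P. falciparum-infected erythrocytes (0.3% parasitemia, 2.5% hematocrit) incubated with compound 72 h at 37 C, 5% CO2. Parasite DNA detected by SYBR Green after lysis, overnight at room temperature; normalised to 0.29 uM artemisinin and DMSO.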
# AA1029 = experiment: as above; details: P. falciparum in erythrocytes, SYBR Green DNA, 72 h; series mostly up to 28.7 µM
# How it was run: as §1
# CP185 = experiment: as above; details: P. falciparum in erythrocytes, SYBR Green DNA, 72 h; series mostly up to 28.7 µM
# How it was run: as §1
# CP192 = experiment: as above; details: P. falciparum in erythrocytes, SYBR Green DNA, 72 h; series mostly up to 28.7 µM
# How it was run: as §1
# CP211 = experiment: as above; details: P. falciparum in erythrocytes, SYBR Green DNA, 72 h; series mostly up to 28.7 µM
# How it was run: as §1
# CP238 = experiment: as above; details: P. falciparum in erythrocytes, SYBR Green DNA, 72 h; series mostly up to 28.7 µM
# How it was run: as §1
# CP262 = experiment: as above; details: P. falciparum in erythrocytes, SYBR Green DNA, 72 h; series mostly up to 28.7 µM
# How it was run: as §1
# CP269 = experiment: as above; details: P. falciparum in erythrocytes, SYBR Green DNA, 72 h; series mostly up to 28.7 µM
# How it was run: as §1
# CP286 = experiment: as above; details: P. falciparum in erythrocytes, SYBR Green DNA, 72 h; series mostly up to 28.7 µM
# How it was run: as §1
# CP315 = experiment: as above; details: P. falciparum in erythrocytes, SYBR Green DNA, 72 h; series mostly up to 28.7 µM
# How it was run: as §1
# CP329 = experiment: as above; details: P. falciparum in erythrocytes, SYBR Green DNA, 72 h; series mostly up to 28.7 µM
# How it was run: as §1
# Dd2 = experiment: as above; details: P. falciparum in erythrocytes, SYBR Green DNA, 72 h; series mostly up to 28.7 µM
# How it was run: as §1
# ECU = experiment: as above; details: P. falciparum in erythrocytes, SYBR Green DNA, 72 h; series mostly up to 28.7 µM
# How it was run: as §1
# FAB9 = experiment: as above; details: P. falciparum in erythrocytes, SYBR Green DNA, 72 h; series mostly up to 28.7 µM
# How it was run: as §1
# JCK = experiment: as above; details: P. falciparum in erythrocytes, SYBR Green DNA, 72 h; series mostly up to 28.7 µM
# How it was run: as §1
# N140 = experiment: as above; details: P. falciparum in erythrocytes, SYBR Green DNA, 72 h; series mostly up to 28.7 µM
# How it was run: as §1
# PC49 = experiment: as above; details: P. falciparum in erythrocytes, SYBR Green DNA, 72 h; series mostly up to 28.7 µM
# How it was run: as §1
compound,measurement,setting,value
C/C(=C(/CCO)SS/C(CCO)=C(\C)N(C=O)Cc1cnc(C)nc1N)N(C=O)Cc1cnc(C)nc1N,Potency,[1],inactive
same,Potency,[2],inactive
same,Potency,[3],inactive
same,"activity, negative = inhibition",[4]; parasite line A,-6.53%
same,"activity, negative = inhibition",[4]; parasite line B,-3.11%
same,Potency,AA1029,inactive
same,Potency,CP185,inactive
same,Potency,CP192,inactive
same,Potency,CP211,inactive
same,Potency,CP238,inactive
same,Potency,CP262,inactive
same,Potency,CP269,inactive
same,Potency,CP286,inactive
same,Potency,CP315,inactive
same,Potency,CP329,inactive
same,Potency,Dd2,inactive
same,Potency,ECU,inactive
same,Potency,FAB9,inactive
same,Potency,JCK,inactive
same,Potency,N140,inactive
same,Potency,PC49,inactive
CC[C@H](C)[C@H]1O[C@]2(CC[C@@H]1C)C[C@@H]1C[C@@H](C/C=C(\C)[C@H](O[C@@H]3C[C@H](OC)[C@H](O[C@@H]4C[C@H](OC)[C@@H](O)[C@H](C)O4)[C@H](C)O3)[C@@H](C)/C=C/C=C3\CO[C@@H]4[C@H](O)C(C)=C[C@@H](C(=O)O1)[C@]34O)O2,Potency,[1],inactive
same,Potency,[2],inactive
same,Potency,[4]; parasite line A,355 nM (active)
same,Potency,[4]; parasite line B,794 nM (active)
same,Potency,AA1029,1 µM (active)
same,Potency,CP185,1 µM (active)
same,Potency,CP192,1.69 µM (active)
same,Potency,CP211,1.35 µM (active)
same,Potency,CP238,1.26 µM (active)
same,Potency,CP262,1200 nM (active)
same,Potency,CP269,1.35 µM (active)
same,Potency,CP286,1.26 µM (active)
same,Potency,CP329,1350 nM (active)
same,Potency,Dd2,2.24 µM (active)
same,Potency,ECU,891 nM (active)
same,Potency,FAB9,3.16 µM (active)
same,Potency,JCK,15.8 µM (active)
same,Potency,N140,1 µM (active)
CC(C)C[C@@H](NC(=O)[C@@H](Cc1ccccc1)NC(=O)c1cnccn1)B(O)O,Potency,[1],inactive
same,Potency,[2],inactive
same,Potency,[3],0.0224 µM (active)
same,Potency,[4]; parasite line A,79.4 nM (active)
same,Potency,[4]; parasite line B,79.4 nM (active)
same,Potency,AA1029,0.112 µM (active)
same,Potency,CP185,0.112 µM (active)
same,Potency,CP192,0.19 µM (active)
same,Potency,CP211,0.757 µM (active)
same,Potency,CP238,0.0891 µM (active)
same,Potency,CP262,120 nM (active)
same,Potency,CP269,0.151 µM (active)
same,Potency,CP286,0.0891 µM (active)
same,Potency,CP315,379 nM (active)
same,Potency,CP329,120 nM (active)
same,Potency,Dd2,0.112 µM (active)
same,Potency,ECU,126 nM (active)
same,Potency,FAB9,0.141 µM (active)
same,Potency,JCK,0.141 µM (active)
same,Potency,N140,0.1 µM (active)
same,Potency,PC49,0.158 µM (active)
O=C1NC(=O)C2C3C=CC(C3)C12 (configuration not stated),Potency,[1],inactive
same,Potency,[2],inactive
same,Potency,[3],inactive
same,"activity, negative = inhibition",[4]; parasite line A,8.3%
same,"activity, negative = inhibition",[4]; parasite line B,20.1%
same,Potency,AA1029,inactive
same,Potency,CP185,inactive
same,Potency,CP192,inactive
same,Potency,CP211,inactive
same,Potency,CP238,inactive
same,Potency,CP262,inactive
same,Potency,CP269,inactive
same,Potency,CP286,inactive
same,Potency,CP315,inactive
same,Potency,CP329,inactive
same,Potency,Dd2,inactive
same,Potency,ECU,inactive
same,Potency,FAB9,inactive
same,Potency,JCK,inactive
same,Potency,N140,inactive
same,Potency,PC49,inactive
C=C1C(n2cnc3c(=O)[nH]c(N)nc32)C[C@H](O)[C@H]1CO (some centres not stated),Potency,[1],inactive
same,Potency,[2],inactive
same,Potency,[3],inactive
same,"activity, negative = inhibition",[4]; parasite line A,9.61%
same,"activity, negative = inhibition",[4]; parasite line B,-7.65%
same,Potency,AA1029,inactive
same,Potency,CP192,inactive
same,Potency,CP211,inactive
same,Potency,CP238,inactive
same,Potency,CP269,inactive
same,Potency,CP315,inactive
same,Potency,CP329,inactive
same,Potency,Dd2,inactive
same,Potency,ECU,inactive
same,Potency,FAB9,inactive
same,Potency,JCK,inactive
same,Potency,N140,inactive
O=C(O)Cc1sc(-c2ccc(Cl)cc2)nc1-c1ccccc1,Potency,[1],inactive
same,Potency,[2],25.6 µM (active)
same,Potency,[3],inactive
same,"activity, negative = inhibition",[4]; parasite line A,4.11%
same,"activity, negative = inhibition",[4]; parasite line B,-3.92%
same,Potency,AA1029,inactive
same,Potency,CP185,inactive
same,Potency,CP192,inactive
same,Potency,CP211,inactive
same,Potency,CP238,inactive
same,Potency,CP262,inactive
same,Potency,CP269,inactive
same,Potency,CP286,inactive
same,Potency,CP315,inactive
same,Potency,CP329,inactive
same,Potency,Dd2,inactive
same,Potency,ECU,inactive
same,Potency,FAB9,inactive
same,Potency,JCK,inactive
same,Potency,N140,inactive
same,Potency,PC49,inactive
C[N+]12CCCC[C@@H]1CCC(=C(c1cccs1)c1cccs1)C2 (some centres not stated),Potency,[1],inactive
same,Potency,[2],inactive
same,Potency,[3],inactive
same,Potency,[4]; parasite line A,10000 nM (active)
same,Potency,[4]; parasite line B,12600 nM (active)
same,Potency,AA1029,8.91 µM (active)
same,Potency,CP185,8.91 µM (active)
same,Potency,CP192,10.7 µM (active)
same,Potency,CP211,13.5 µM (active)
same,Potency,CP262,inactive
same,Potency,CP269,13.5 µM (active)
same,Potency,CP286,6.31 µM (active)
same,Potency,ECU,1000 nM (active)
same,Potency,FAB9,11.2 µM (active)
same,Potency,JCK,10 µM (active)
same,Potency,N140,12.6 µM (active)
same,Potency,PC49,10 µM (active)
C[C@@H]1CC2C3CCC4=CC(=O)C=C[C@]4(C)[C@@]3(F)[C@@H](O)C[C@]2(C)[C@@]1(O)C(=O)COC(=O)c1cccc(S(=O)(=O)O)c1 (some centres not stated),Potency,[1],inactive
same,Potency,[2],inactive
same,"activity, negative = inhibition",[4]; parasite line A,4.33%
same,"activity, negative = inhibition",[4]; parasite line B,-2.2%
same,Potency,AA1029,inactive
same,Potency,CP185,inactive
same,Potency,CP192,inactive
same,Potency,CP211,inactive
same,Potency,CP238,inactive
same,Potency,CP262,inactive
same,Potency,CP269,inactive
same,Potency,CP286,inactive
same,Potency,CP315,inactive
same,Potency,CP329,inactive
same,Potency,Dd2,inactive
same,Potency,ECU,inactive
same,Potency,FAB9,inactive
same,Potency,JCK,inactive
same,Potency,N140,inactive
same,Potency,PC49,inactive
CO/N=C(/C(=O)N[C@@H]1C(=O)N2C(C(=O)O)=C(CSc3nnnn3C)CS[C@H]12)c1csc(N)n1,Potency,[1],inactive
same,Potency,[2],inactive
same,"activity, negative = inhibition",[4]; parasite line A,6.68%
same,"activity, negative = inhibition",[4]; parasite line B,0.88%
same,Potency,AA1029,inactive
same,Potency,CP185,inactive
same,Potency,CP192,inactive
same,Potency,CP211,inactive
same,Potency,CP238,inactive
same,Potency,CP262,inactive
same,Potency,CP269,inactive
same,Potency,CP286,inactive
same,Potency,CP315,inactive
same,Potency,CP329,inactive
same,Potency,Dd2,inactive
same,Potency,ECU,inactive
same,Potency,FAB9,inactive
same,Potency,JCK,inactive
same,Potency,N140,inactive
same,Potency,PC49,inactive
CCC(C(=O)C(C)C(O)C(C)CCc1ccc(C)c(O)c1C(=O)O)C1OC(CC)(C2CC[C@@](O)(CC)C(C)O2)CC1C (some centres not stated),Potency,[1],inactive
same,Potency,[2],inactive
same,Potency,[3],6.3 µM (active)
same,Potency,[4]; parasite line A,794 nM (active)
same,Potency,[4]; parasite line B,1120 nM (active)
same,Potency,AA1029,0.708 µM (active)
same,Potency,CP185,1.12 µM (active)
same,Potency,CP211,0.536 µM (active)
same,Potency,CP238,1 µM (active)
same,Potency,CP262,953 nM (active)
same,Potency,CP269,0.757 µM (active)
same,Potency,CP286,0.631 µM (active)
same,Potency,CP315,849 nM (active)
same,Potency,CP329,757 nM (active)
same,Potency,Dd2,0.794 µM (active)
same,Potency,ECU,708 nM (active)
same,Potency,FAB9,2 µM (active)
same,Potency,JCK,8.91 µM (active)
same,Potency,N140,0.562 µM (active)
same,Potency,PC49,2 µM (active)
COc1cc(/C=C2\CCC/C(=C\c3ccc(O)c(OC)c3)C2=O)ccc1O,Potency,[1],inactive
same,Potency,[3],25.1 µM (active)
same,Potency,[4]; parasite line A,11200 nM (active)
same,Potency,[4]; parasite line B,10000 nM (active)
same,Potency,AA1029,12.6 µM (active)
same,Potency,CP185,11.2 µM (active)
same,Potency,CP211,16.9 µM (active)
same,Potency,CP238,10 µM (active)
same,Potency,CP262,inactive
same,Potency,CP269,10.7 µM (active)
same,Potency,CP315,19000 nM (active)
same,Potency,Dd2,11.2 µM (active)
same,Potency,ECU,11200 nM (active)
same,Potency,JCK,10 µM (active)
same,Potency,N140,11.2 µM (active)
same,Potency,PC49,11.2 µM (active)
